Structures are written as SMILES. The source made the active and inactive calls. How the source made its calls: active means hit-call score of the fitted dose curve at least 0.9, where 1 is the maximum; inactive means score below 0.9.

Settings in all cases: mRNA level, 48 h; actives raise or lower the signal
Read-out in assay [1]: NAD(P)H dehydrogenase [quinone] 1 (NQO1), NQO1 (gene 1728)
Briefly: LTEA_HepaRG_NQO1: Life Technologies and Expression Analysis (LTEA) Assay for NAD(P)H dehydrogenase [quinone] 1 (NQO1) using HepaRG (AID 2283526). In short, it runs like this: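 Transcript induction or suppression is quantified by qRT-PCR in human HepaRG liver cells dosed for 48 hours. Eight half-log concentrations topping at 100 uM are used, with 0.5% DMSO as vehicle and baseline.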

Read-out in assay [2]: Nuclear factor erythroid 2-related factor 2 (Homo sapiens) (UniProt Q16236)
Briefly: LTEA_HepaRG_NFE2L2: Life Technologies and Expression Analysis (LTEA) Assay for Nuclear factor erythroid 2-related factor 2 (NFE2L2) Transcription Factor using HepaRG (AID 2283527).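 On outcome: TaqMan qRT-PCR transcript level normalised to ACTB GAPDH and POLR2A housekeeping genes.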 In short, it runs like this:
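NFE2L2 transcript level was read by qRT-PCR (housekeeping ACTB/GAPDH/POLR2A normalisation) after 48 h chemical treatment of HepaRG in serum-free induction medium. Duplicate 8-point half-log curves, top 100 uM, 0.5% DMSO vehicle; up- or down-regulation fitted against vehicle.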

Read-out in assay [3]: succinate dehydrogenase complex iron sulfur subunit B (SDHB), SDHB (gene 6390)
Put plainly: LTEA_HepaRG_SDHB: Life Technologies and Expression Analysis (LTEA) Assay for succinate dehydrogenase complex iron sulfur subunit B (SDHB) using HepaRG (AID 2283528). The method, boiled down: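 HepaRG, 48 h exposure, 8-pt half-log series from 100 uM in 0.5% DMSO, duplicates. Readout: SDHB mRNA by Fluidigm qRT-PCR vs housekeeping genes; bidirectional fit relative to DMSO.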

Read-out in assay [4]: Signal transducer and activator of transcription 3 (Homo sapiens) (UniProt P40763)
Put plainly: LTEA_HepaRG_STAT3: Life Technologies and Expression Analysis (LTEA) Assay for Signal transducer and activator of transcription (STAT3) using HepaRG (AID 2283529). The method, boiled down: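 STAT3 transcript quantified by qRT-PCR against three housekeeping genes (ACTB, GAPDH, POLR2A), fitted both directions relative to DMSO. HepaRG cultures exposed 48 h to eight half-log concentrations, top 100 uM, 0.5% DMSO, serum-free induction medium.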

Read-out in assay [5]: solute carrier (SLCO1B1), SLCO1B1 (gene 10599)
Put plainly: LTEA_HepaRG_SLCO1B1: Life Technologies and Expression Analysis (LTEA) Assay for solute carrier (SLCO1B1) using HepaRG (AID 2283530). The method, boiled down:
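Differentiated human HepaRG cells, plated 48 h, switched to serum-free induction medium and exposed in duplicate for 48 h to 8 half-log concentrations (top 100 uM) in 0.5% DMSO. SLCO1B1 mRNA by TaqMan qRT-PCR, normalized to ACTB/GAPDH/POLR2A.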

Read-out in assay [6]: sulfotransferase 2A1 (SULT2A1), SULT2A1 (gene 6822)
Briefly: LTEA_HepaRG_SULT2A1: Life Technologies and Expression Analysis (LTEA) Assay for sulfotransferase 2A1 (SULT2A1) using HepaRG (AID 2283531). In short, it runs like this:
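Differentiated human HepaRG cells in serum-free induction medium were exposed for 48 h to eight half-log concentrations (top 100 uM, 0.5% DMSO). SULT2A1 mRNA was measured by qRT-PCR, normalized to ACTB, GAPDH and POLR2A, and fitted bidirectionally against DMSO.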

Read-out in assay [7]: Transforming Growth Factor (TGFA), TGFA (gene 7039)
Put plainly: LTEA_HepaRG_TGFA: Life Technologies and Expression Analysis (LTEA) Assay for Transforming Growth Factor (TGFA) using HepaRG (AID 2283532). The method, boiled down: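 TGFA transcript quantified by qRT-PCR (Fluidigm arrays) against three housekeeping genes, after 48 hours chemical treatment of HepaRG cells. Top concentration 100 uM with half-log dilutions, 8 points, duplicates, 0.5% DMSO.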

Read-out in assay [8]: Transforming Growth Factor (TGFB1), TGFB1 (gene 7040)
Briefly: LTEA_HepaRG_TGFB1: Life Technologies and Expression Analysis (LTEA) Assay for Transforming Growth Factor (TGFB1) Transporter using HepaRG (AID 2283533). The method, boiled down: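 Differentiated human HepaRG cells in serum-free induction medium were exposed in duplicate for 48 h to eight concentrations (top 100 uM, half-log steps, 0.5% DMSO). TGFB1 mRNA was quantified by qRT-PCR, normalized to ACTB, GAPDH, POLR2A, and fitted bidirectionally against DMSO.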

Read-out in a further assay: TIMP1, TIMP1 (gene 7076)
Briefly: LTEA_HepaRG_TIMP1: Life Technologies and Expression Analysis (LTEA) Assay for TIMP1 using HepaRG (AID 2283534). The method, boiled down:
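Differentiated human HepaRG cells in serum-free induction medium were exposed 48 h to chemicals (8 half-log concentrations, top 100 uM, 0.5% DMSO). TIMP1 mRNA was quantified by TaqMan qRT-PCR, normalized to ACTB/GAPDH/POLR2A; bidirectional fit versus DMSO.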

Read-out in assay [9]: Tumor necrosis factor receptor 1 (TNFRSF1A), TNFRSF1A (gene 7132)
Briefly: LTEA_HepaRG_TNFRSF1A: Life Technologies and Expression Analysis (LTEA) Assay for Tumor necrosis factor receptor 1 (TNFRSF1A) using HepaRG (AID 2283535). The method, boiled down: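 Differentiated human HepaRG cells were exposed in duplicate for 48 h in serum-free induction medium to eight concentrations (top 100 uM, half-log steps, 0.5% DMSO). TNFRSF1A mRNA was quantified by qRT-PCR, normalized to ACTB, GAPDH and POLR2A, then fitted bidirectionally against DMSO.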

Nuclear factor erythroid 2-related factor 2 (Homo sapiens), sequence (Q16236 whole entry, looked up): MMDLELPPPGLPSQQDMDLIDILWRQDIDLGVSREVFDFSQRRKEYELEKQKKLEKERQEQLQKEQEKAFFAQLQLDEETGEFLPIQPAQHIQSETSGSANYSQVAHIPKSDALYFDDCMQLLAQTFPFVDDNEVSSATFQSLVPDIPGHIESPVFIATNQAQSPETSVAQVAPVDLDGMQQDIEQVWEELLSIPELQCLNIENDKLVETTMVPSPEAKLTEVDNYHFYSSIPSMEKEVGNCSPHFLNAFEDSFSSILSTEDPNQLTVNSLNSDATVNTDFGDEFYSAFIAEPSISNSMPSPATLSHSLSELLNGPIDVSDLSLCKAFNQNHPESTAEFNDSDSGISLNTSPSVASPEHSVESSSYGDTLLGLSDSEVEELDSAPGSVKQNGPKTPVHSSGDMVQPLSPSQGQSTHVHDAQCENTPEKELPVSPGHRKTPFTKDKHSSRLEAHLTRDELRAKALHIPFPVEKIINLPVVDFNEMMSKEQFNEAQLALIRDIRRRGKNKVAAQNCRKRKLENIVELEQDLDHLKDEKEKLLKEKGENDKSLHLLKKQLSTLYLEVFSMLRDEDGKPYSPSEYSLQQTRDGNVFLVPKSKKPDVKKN
Signal transducer and activator of transcription 3 (Homo sapiens), sequence (P40763 whole entry, looked up): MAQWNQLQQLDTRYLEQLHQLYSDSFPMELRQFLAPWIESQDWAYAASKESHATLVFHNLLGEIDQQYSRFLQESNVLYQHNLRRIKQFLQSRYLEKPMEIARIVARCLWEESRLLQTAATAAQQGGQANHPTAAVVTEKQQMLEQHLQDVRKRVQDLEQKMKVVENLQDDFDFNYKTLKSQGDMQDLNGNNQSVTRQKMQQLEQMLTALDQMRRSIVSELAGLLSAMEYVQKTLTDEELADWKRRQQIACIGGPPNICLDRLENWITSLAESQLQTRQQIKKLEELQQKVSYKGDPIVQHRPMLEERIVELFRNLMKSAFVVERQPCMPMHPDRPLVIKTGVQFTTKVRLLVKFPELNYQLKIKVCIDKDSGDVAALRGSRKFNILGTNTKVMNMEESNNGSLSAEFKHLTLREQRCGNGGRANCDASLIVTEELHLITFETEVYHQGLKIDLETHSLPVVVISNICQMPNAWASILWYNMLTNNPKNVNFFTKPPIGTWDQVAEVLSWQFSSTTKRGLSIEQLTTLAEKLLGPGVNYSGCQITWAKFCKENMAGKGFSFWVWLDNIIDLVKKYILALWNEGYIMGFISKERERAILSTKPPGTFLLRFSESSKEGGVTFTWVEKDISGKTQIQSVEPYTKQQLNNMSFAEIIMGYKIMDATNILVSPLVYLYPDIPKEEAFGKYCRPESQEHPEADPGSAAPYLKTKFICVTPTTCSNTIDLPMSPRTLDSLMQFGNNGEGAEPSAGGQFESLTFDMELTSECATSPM

Turning to `Clc1cc(Cl)c(Cl)cc1Cl`, the result in [1], in assay [2], in assay [3], in assay [4], in assay [5] and in [6] was inactive. Moreover, the outcome in assay [7] is “inactive”; in assay [8] it was “inactive”; in the assay with TIMP1, TIMP1 (gene 7076), “inactive”; in [9] it was “inactive”.
Turning to `CCCCCCC(=O)OCC`, the call in [1], in assay [2], in [3], in [4], in assay [5] and in assay [6] was inactive. The outcome in assay [7] is “inactive”; in [8], “inactive”; in the assay with TIMP1, TIMP1 (gene 7076), “inactive”; in assay [9] it was “inactive”.
In the case of `COc1ccc2c(c1)c(CC(=O)O)c(C)n2C(=O)c1ccc(Cl)cc1`, the call in [1], in assay [2], in assay [3], in assay [4], in assay [5] and in [6] was inactive. Further, the outcome was “inactive” in assay [7]; “inactive” in assay [8]; “inactive” in the assay with TIMP1, TIMP1 (gene 7076); “inactive” in assay [9].
The term AC50 denotes the concentration at which the activity in the assay is half-maximal. As to `CC(C)(C)c1cc(O)c(C(C)(C)C)cc1O`, the AC50 is 80.6 µM (active) in assay [1]; 79.1 µM (active) in assay [5]; 90.9 µM (active) in assay [6]; 50 µM (active) in the assay with TIMP1, TIMP1 (gene 7076); 78.3 µM (active) in assay [9]. Further, the outcome in assay [2], in [3], in assay [4], in assay [7] and in assay [8] was inactive.
On to `CCCCCCCCCCCC(=O)OC`, for which the call in [1], in [2], in assay [3], in [4], in assay [5] and in assay [6] was inactive. The outcome is “inactive” in assay [7]; “inactive” in assay [8]; “inactive” in the assay with TIMP1, TIMP1 (gene 7076); “inactive” in [9].
For the compound `CCCCC(CC)COC(=O)CC(C(=O)OCC(CC)CCCC)S(=O)(=O)O` (centres undefined), the outcome in [1] was “inactive”; in assay [2], “inactive”; in assay [4], “inactive”; in the assay with TIMP1, TIMP1 (gene 7076) it was “inactive”. Further, the half-maximal activity concentration (AC50) in assay [3] is 86.7 µM (active); in assay [5] it was 85.5 µM (active); in assay [6] it was 80.2 µM (active); in assay [7], 50 µM (active); in assay [8], 77.6 µM (active); in [9], 93.5 µM (active).
On to `O=C(O)Cc1ccccc1Nc1c(Cl)cccc1Cl`, for which the result in assay [1], in assay [2], in assay [3], in [4], in [5] and in assay [6] was inactive. Moreover, the outcome is “inactive” in assay [7]; “inactive” in [8]; “inactive” with TIMP1, TIMP1 (gene 7076); “inactive” in assay [9].
As for `OC[C@@H](O)[C@@H](O)[C@H](O)[C@H](O)CO`, the compound was called inactive in assay [1], in assay [2], in assay [3], in assay [4], in assay [5] and in assay [6]. The outcome in [7] is “inactive”; in assay [8], “inactive”; in the assay with TIMP1, TIMP1 (gene 7076), “inactive”; in assay [9] it was “inactive”.
For the compound `Cc1ccccc1Cl`, the compound was classed as inactive in [1], in assay [2], in [3], in assay [4], in assay [5] and in assay [6]. Moreover, the compound was classed as inactive in assay [7], in assay [8] and in assay [9].
Consider `Nc1ccccc1N`, for which the call in assay [1], in [2] and in [4] was inactive. Also, the AC50 in assay [3] was 85.1 µM (active); in assay [5], 69.5 µM (active); in assay [6], 85.9 µM (active); in assay [7] it was 50 µM (active); in assay [8], 29.6 µM (active); in assay [9], 50 µM (active).
In the case of `C=CCOC(=O)c1ccccc1C(=O)OCC=C`, the compound was called inactive in [1], in assay [2], in [3], in [4], in assay [5] and in assay [6]. In addition, the outcome in assay [7] was “inactive”; in assay [8] it was “inactive”; with TIMP1, TIMP1 (gene 7076) it was “inactive”; in assay [9], “inactive”.
Regarding `NCCO`, the compound was called inactive in [1], in assay [2], in assay [3], in assay [4], in [5] and in assay [6]. Also, the outcome was “inactive” in [7]; “inactive” in assay [8]; “inactive” with TIMP1, TIMP1 (gene 7076); “inactive” in assay [9].
Turning to `Cc1ccc(C)c(C)c1`, the compound was classed as inactive in assay [1], in [2], in assay [3], in assay [4], in [5] and in assay [6]. For the same compound, the call in assay [7], in assay [8] and in assay [9] was inactive.
As for `CCCCCCCCCCCCCCCC`, the compound was classed as inactive in [1], in [2], in assay [3], in assay [4], in [5] and in [6]. The outcome is “inactive” in assay [7]; “inactive” in assay [8]; “inactive” with TIMP1, TIMP1 (gene 7076); “inactive” in [9].
As for `CC(CO)OC(C)CO` (centres undefined) (tested in a mixture with another compound), the compound was called inactive in [1], in assay [2], in assay [3], in assay [4], in [5] and in assay [6]. In addition, the outcome in assay [7], in assay [8] and in assay [9] was inactive.
For the compound `Cc1ccc(C)c(O)c1C`, the compound was classed as inactive in assay [1], in assay [2], in [3], in assay [4], in assay [5] and in assay [6]. Besides, the outcome is “inactive” in assay [7]; “inactive” in [8]; “inactive” with TIMP1, TIMP1 (gene 7076); “inactive” in assay [9].
Turning to `CN1CCN(Cc2cc(-c3ccc4[nH]c(=O)oc4c3)co2)[C@@H](c2ccc(F)cc2)C1`, the compound was classed as inactive in [1], in assay [2], in assay [3], in assay [4], in [5] and in assay [6]. For the same compound, the outcome is “inactive” in [7]; “inactive” with TIMP1, TIMP1 (gene 7076); “inactive” in assay [9]. Also, the AC50 in [8] was 62 µM (active).
Consider `CC(C)c1ccc(C(=O)N=C(N)N)cc1S(C)(=O)=O`, for which the AC50 in assay [1] was 0.959 µM (active); in [2] it was 7.8 µM (active); in [7], 0.555 µM (active); in assay [8], 0.403 µM (active); in assay [9], 0.337 µM (active). For the same compound, the compound was classed as inactive in assay [3], in assay [4], in assay [5] and in assay [6].
On to `Cc1nc(-c2ccc3c(c2)CCN(CCC2CCC(NC(=O)/C=C/c4ccc(F)cc4)CC2)CC3)no1` (centres undefined), for which the compound was classed as inactive in assay [1], in assay [2], in assay [3], in assay [4], in [5] and in assay [6]. Also, the outcome in assay [7] is “inactive”; in assay [8], “inactive”; in the assay with TIMP1, TIMP1 (gene 7076), “inactive”; in assay [9] it was “inactive”.
For the compound `Cc1c(C(=O)O)c(O)cc2c1C(=O)c1c(O)c([C@@H]3O[C@H](CO)[C@@H](O)[C@H](O)[C@H]3O)c(O)c(O)c1C2=O`, the compound was called inactive in assay [1], in assay [2], in [3], in assay [4], in [5] and in [6]. Besides, the outcome in assay [7], in assay [8] and in assay [9] was inactive.
`CC1(C)NC(=O)NC1=O`: the compound was called inactive in assay [1], in assay [2], in assay [3], in assay [4], in assay [5] and in [6]. Moreover, the outcome in [7] was “inactive”; in assay [8], “inactive”; in the assay with TIMP1, TIMP1 (gene 7076), “inactive”; in [9], “inactive”.
Take `CC1=C(/C=C/C(C)=C/C=C/C(C)=C/CO)C(C)(C)CCC1`: the AC50 in assay [1] and in assay [6] was 52.2 µM (active) throughout. Moreover, the call in [2], in [3], in assay [4], in [5], in [7] and in [8] was inactive. In addition, the outcome was “inactive” in the assay with TIMP1, TIMP1 (gene 7076) and “inactive” in [9].

Values taken from PubChem BioAssay (EPA / NIEHS).
